Assay [1] relates to DLD1. Briefly: cell viability (CellTiter-Glo) relative to plate median (fraction of plate median); higher = more viable cells. Particulars: 5 µM; treatment time 24 h; reporter: 7TFP. The method, boiled down:
(§1)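 Colorectal cancer lines with stably integrated lentiviral TCF/Wnt firefly luciferase reporters received library compounds at a final 5 µM, 24 h after seeding into 384-well plates, for a 24 h exposure. Reported figures are plate-median-normalised firefly luciferase or CellTiterGlo luminescence per well. They average two independent replicates.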

Assay [2] concerns HCT116. The assay is described as above. As to conditions: 5 µM; treatment time 24 h; reporter: TCF4/Wnt. The method, boiled down:
as §1

The subject of assay [3] is SW480. The description is as above. As to conditions: 5 µM; treatment time 24 h; reporter: 7TFP. Summed up:
as §1

Assay [4] deals with DLD1. Briefly: TCF/Wnt firefly luciferase reporter signal relative to plate median (fraction of plate median); higher = higher Wnt reporter signal. Particulars: 5 µM; treatment time 24 h; reporter: 7TFP. Summed up:
as §1
On the technique in general: Reporter assays use an easily measured gene product as a stand-in for the process of interest.

The subject of assay [5] is SW480. The assay is described as above. Particulars: 5 µM; treatment time 24 h; reporter: 7TFP. Summed up:
as §1

We go through 28 molecules from the supplement of paper PMC6522484.

Molecules are shown by their SMILES. ± gives the standard deviation of the averaged measurements.

Consider `NC(=O)c1ccccc1O`, for which the cell viability in assay [1] was determined as 1.07 ± 0.014; in assay [2], 0.991 ± 0.056; in assay [3], 0.972 ± 0.014. Further, the entries for the “TCF/Wnt firefly luciferase reporter signal” value in assay [4] and in assay [5] were 0.993 ± 0.096 and 0.81 ± 0.12, respectively.
For `COc1ccc(-c2cc(=O)c3cc(OC)ccc3o2)cc1`, the cell viability in assay [1] amounted to 0.967 ± 0.031; in assay [2], 0.964 ± 0.065; in assay [3], 0.998 ± 0.059. Moreover, the “TCF/Wnt firefly luciferase reporter signal” value in assay [4] was found to be 1.17 ± 0.057; in assay [5], 1.33 ± 0.014.
On the same counts, the results for `Nc1ccc(C(=O)NCC(=O)O)cc1` are 0.988 ± 0.059, 0.962 ± 0.069, 0.98 ± 0.057, 0.998 ± 0.088 and 0.984 ± 0.12.
As to `CN(C)CCc1c[nH]c2ccc(Cn3cncn3)cc12`, the cell viability in assay [1] is 0.968 ± 0.011; in assay [2], 1.09 ± 0.064; in assay [3], 1.03 ± 0.042. Besides, the “TCF/Wnt firefly luciferase reporter signal” value in assay [4] stood at 1.09 ± 0.2; in assay [5] it was 1.07 ± 0.099.
On the same counts, the results for `O=C(O)CCC(=O)c1ccc(-c2ccccc2)cc1` are 1.04 ± 0.073, 0.947 ± 0.12, 0.962 ± 0.018, 1 ± 0.095 and 1.04.
On the same counts, the results for `CCOC(=O)C1=C(COCCN)NC(C)=C(C(=O)OC)C1c1ccccc1Cl` (stereo not given) are 0.998 ± 0.031, 1.01 ± 0.097, 1.03 ± 0.083, 1.02 ± 0.11 and 1.04 ± 0.042.
On the same counts, the results for `COC(=O)C1=C(C)NC(C)=C(C(=O)OCC(C)C)C1c1ccccc1[N+](=O)[O-]` (stereo not given) are 0.869 ± 0.11, 1 ± 0.041, 0.905 ± 0.071, 0.961 ± 0.24 and 0.923 ± 0.037.
For the molecule `CCN1CCN(C(=O)N[C@@H](C(=O)N[C@@H]2C(=O)N3C(C(=O)O)=C(CSc4nnnn4C)CS[C@H]23)c2ccc(O)cc2)C(=O)C1=O`, the cell viability in assay [1] was 0.973 ± 0.053; in assay [2] it was 1.06 ± 0.035; in assay [3] it was 0.951 ± 0.023. For the same molecule, the results for the “TCF/Wnt firefly luciferase reporter signal” value in assay [4] and in assay [5] were 0.886 ± 0.042 and 1.01 ± 0.098, respectively.
As to `O=C(/C=C/c1ccc(O)c(O)c1)O[C@H](Cc1ccc(O)c(O)c1)C(=O)O`, the figures for the cell viability in assay [1], in assay [2] and in assay [3] were 1.04 ± 0.014, 0.947 ± 0.09 and 0.998 ± 0.031, respectively. The “TCF/Wnt firefly luciferase reporter signal” value is 0.854 ± 0.015 in assay [4] and 0.934 ± 0.054 in assay [5].
As to `O=c1cc(-c2ccc(O)cc2)oc2cc(O)ccc12`, the values for the cell viability in assay [1], in assay [2] and in assay [3] were 1.06 ± 0.13, 0.987 ± 0.1 and 0.987 ± 0.033, respectively. The figures for the “TCF/Wnt firefly luciferase reporter signal” value in assay [4] and in assay [5] were 0.92 ± 0.11 and 1.04 ± 0.028, respectively.
With `CCCCC[C@H](CC(=O)NO)C(=O)N[C@H](C(=O)N1CCC[C@H]1CO)C(C)C`, the cell viability in assay [1] was 0.951 ± 0.0042; in assay [2], 0.932 ± 0.057; in assay [3], 0.9655 ± 0.00071. Further, the figures for the “TCF/Wnt firefly luciferase reporter signal” value in assay [4] and in assay [5] were 1 ± 0.05 and 1.16 ± 0.035, respectively.
For `CC[C@H](C)C(=O)O[C@H]1C[C@H](O)C=C2C=C[C@H](C)[C@H](CC[C@@H](O)C[C@@H](O)CC(=O)O)[C@H]21` the same measures were 1.03 ± 0.014, 1.02 ± 0.028, 0.989 ± 0.0028, 1.04 ± 0.076 and 0.928 ± 0.16.
For `Cn1ccnc1S` the same measures were 0.997 ± 0.047, 1.04 ± 0.021, 0.981 ± 0.021, 0.988 ± 0.088 and 0.95 ± 0.071.
For `CCCCCCc1ccc(O)cc1O` the same measures were 1.04 ± 0.061, 1.14 ± 0.021, 1.07, 1.09 ± 0.014 and 1 ± 0.11.
Consider `CCc1cn([C@H]2C[C@H](O)[C@@H](CO)O2)c(=O)[nH]c1=O`, for which the cell viability in assay [1] was 0.9885 ± 0.0021; in assay [2], 0.968 ± 0.073; in assay [3], 1.01 ± 0.023. For the same molecule, the results for the “TCF/Wnt firefly luciferase reporter signal” value in assay [4] and in assay [5] were 1.03 ± 0.14 and 1.08 ± 0.085, respectively.
With `O=c1cc(-c2ccc(O)cc2)oc2cc(O)cc(O)c12`, the cell viability worked out at 0.982 ± 0.026 in assay [1], 1.07 ± 0.028 in assay [2] and 1.02 ± 0.014 in assay [3]. Moreover, the “TCF/Wnt firefly luciferase reporter signal” value in assay [4] came to 1.105 ± 0.0071; in assay [5], 1.03 ± 0.05.
For `CCCCOc1ccc(OCCCN2CCOCC2)cc1` the same measures were 0.904 ± 0.086, 0.976 ± 0.077, 0.975 ± 0.011, 0.993 ± 0.11 and 1.06 ± 0.014.
For `CC(N)C(=O)OC(C)(C)Cc1ccc(Cl)cc1` (stereo not given) the same measures were 1.11 ± 0.042, 1.15 ± 0.064, 1.02 ± 0.036, 0.945 ± 0.013 and 0.879 ± 0.1.
For `C=CCc1ccc(O)c(OC)c1` the same measures were 0.978 ± 0.013, 1.07 ± 0.16, 0.943 ± 0.063, 1.06 ± 0.12 and 1.09 ± 0.078.
With `O=c1oc2ccccc2cc1O`, the cell viability in assay [1] stood at 0.992 ± 0.04; in assay [2], 0.955 ± 0.013; in assay [3], 1.03 ± 0.021. Further, the results for the “TCF/Wnt firefly luciferase reporter signal” value in assay [4] and in assay [5] were 0.765 ± 0.016 and 0.911 ± 0.14, respectively.
For `CCOc1ccc2ccccc2c1C(=O)N[C@@H]1C(=O)N2[C@@H]1SC(C)(C)[C@@H]2C(=O)O` the same measures were 0.991 ± 0.07, 1.035 ± 0.0071, 1.06 ± 0.071, 1.1 ± 0.26 and 1.12 ± 0.057.
Regarding `COc1cc2nc(N3CCN(C(=O)C4CCCO4)CC3)nc(N)c2cc1OC` (stereo not given), the cell viability was found to be 1.05 ± 0.05 in assay [1], 0.991 ± 0.11 in assay [2] and 1.03 ± 0.05 in assay [3]. Besides, the figures for the “TCF/Wnt firefly luciferase reporter signal” value in assay [4] and in assay [5] were 1.14 ± 0.13 and 1 ± 0.039, respectively.
For `CC1(C)O[C@@H]2C[C@H]3[C@@H]4C[C@H](F)C5=CC(=O)CC[C@]5(C)[C@H]4[C@@H](O)C[C@]3(C)[C@]2(C(=O)CO)O1` the same measures were 1.01 ± 0.025, 1.025 ± 0.0071, 1.02 ± 0.047, 0.949 ± 0.087 and 1.04 ± 0.073.
On the same counts, the results for `CC1=C(/C=C/C(C)=C/C=C/C(C)=C\C(=O)O)C(C)(C)CCC1` are 1.02 ± 0.05, 0.949 ± 0.1, 0.967 ± 0.012, 0.827 ± 0.097 and 0.872 ± 0.044.
Turning to `COc1c(N2CCNC(C)C2)c(F)cc2c(=O)c(C(=O)O)cn(C3CC3)c12` (stereo not given), the cell viability was found to be 0.925 ± 0.18 in assay [1], 0.911 ± 0.082 in assay [2] and 0.966 ± 0.048 in assay [3]. Also, the “TCF/Wnt firefly luciferase reporter signal” value in assay [4] worked out at 0.933 ± 0.081; in assay [5], 0.906 ± 0.041.
For the molecule `COc1cc(O)c2c(=O)c(O)c(-c3ccc(O)c(O)c3)oc2c1`, the values for the cell viability in assay [1], in assay [2] and in assay [3] were 1.06 ± 0.014, 0.992 ± 0.11 and 1.065 ± 0.0071, respectively. The figures for the “TCF/Wnt firefly luciferase reporter signal” value in assay [4] and in assay [5] were 1 ± 0.12 and 1.045 ± 0.0071, respectively.
On the same counts, the results for `Oc1cc(O)c2c(c1)O[C@H](c1cc(O)c(O)c(O)c1)[C@H](O)C2` are 0.94 ± 0.059, 0.897 ± 0.19, 0.973 ± 0.024, 0.925 ± 0.024 and 1.07.
As to `CN(C)CCCN1c2ccccc2CCc2ccccc21`, the cell viability in assay [1] worked out at 1.05 ± 0.1; in assay [2] it was 0.989 ± 0.1; in assay [3] it was 1.015 ± 0.0071. Further, the “TCF/Wnt firefly luciferase reporter signal” value in assay [4] is 0.881 ± 0.012; in assay [5], 0.913 ± 0.024.
